Source: PubChem (several laboratories)
IDE cell inh: inhibitors of human insulin-degrading enzyme in cells | AID 434962 | inhibition, % at 5.59 µM | HEK cells, FAbetaB cleavage, fluorescence polarization | 320,000 tested, 0.41% active | P14735;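 active = percent inhibition above the average of all tested compounds plus 3 SD, set per screening campaign, cut at about 16% in these data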;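 also: IDE supplied by intact live HEK cells; FP after avidin binding of uncleaved biotin substrate so inhibition keeps polarization high; 0% = DMSO wells and 100% = 60 µM reference IDE inhibitor Ii1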
ALR H2O2 inh: inhibitors of human sulfhydryl oxidase ALR | P55789 | purified ALR, DTT oxidation, H2O2 HRP-luminol luminescence | inhibition, % (no concentration beside the values) | 290,000 tested, 3.8% active | AID 485317;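 active = mean replicate inhibition above about 79%, with every replicate also reaching it, limit read from the data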
Target sequence (P55789 whole entry, looked up): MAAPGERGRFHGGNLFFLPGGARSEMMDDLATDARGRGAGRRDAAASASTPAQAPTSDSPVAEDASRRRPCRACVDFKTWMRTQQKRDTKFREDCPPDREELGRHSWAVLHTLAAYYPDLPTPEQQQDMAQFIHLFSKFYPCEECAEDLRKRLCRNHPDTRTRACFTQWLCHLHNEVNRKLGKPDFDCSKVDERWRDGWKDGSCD
M18AAP inhibitor: blocks P. falciparum M18 aspartyl aminopeptidase; recombinant PfM18AAP, H-Glu-NHMec fluorogenic cleavage; inhibition, % at 7.35 µM; 290,000 tested, 1.2% active;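 active = inhibition above the campaign mean inhibition over all tested compounds plus 3 SD, cut at about 28% in these data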;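 also: 0% = plate median of test compound wells and 100% = 2 mM ZnCl2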
PolyA inh: blocks polyadenylation in yeast reporter cells | AID 1875 | S. cerevisiae SKY197-pL101 polyadenylation reporter, beta-gal luminescence; efflux-impaired pdr1/pdr3 knockout yeast; score 100 = 6 SD above DMSO | activity score, % at 12 µM | 300,000 tested, 0.02% active;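 active = lowest replicate activity score at least 50, where 100 means six control SD above control mean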;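 also: yeast exposed to compound for 9 h at 30 °C; higher score means more reporter readthrough which indicates perturbed polyadenylation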
CaV13 FRET inh: Primary screen for inhibitors of IQ motif and Ca2+-dependent inactivation inhibitor domain binding in CACNA1D, Förster resonance energy transfer in living cells, …. HEK cells, CFP/YFP FRET ICDI-IQ, plate reader, 10 min; percent FRET-ratio fall versus neutral wells. inhibition, % at 12.3 µM. 340,000 tested, 0.098% active. AID 743397;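 active = mean replicate inhibition of at least 30% and at least 1% of replicates passing that level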;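 also: 0% = median of the neutral control wells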
IDE cell activ: IDE (human) activation, cell-based; P14735; HEK cells, FAbeta-B cleavage, fluorescence polarization; 0% vehicle, 100% cell-free pure enzyme wells; activation, % at 5.96 µM; 340,000 tested, 0.073% active; AID 493087;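 active = activation above the mean of all tested compounds plus 3 SD, set per screening campaign, cut at about 17% in these data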
The depositor's hits bear a star; nt = no result shown; + = active, no number. Shown are actives, neighbours in structure and some others; about 4.1% of the full set was active somewhere.

SMILES | IDE cell inh | ALR H2O2 inh | M18AAP inhibitor | PolyA inh | CaV13 FRET inh | IDE cell activ
O=C(NC1CCCCC1)C(c1ccccc1)N1CCc2ccccc21 (stereo unspecified) | 1 | 98* | 6 | 15 | -7 | 8
Clc1c(CSc2nc3ccccc3o2)nc2ccccn12 | 3 | 98* | -10 | -8 | nt | 1
O=C(CSc1nc2nc(-c3cccs3)cc(C(F)(F)F)c2c(=O)[nH]1)NCc1ccco1 | -4 | 18 | 28* | -5 | nt | 2
Cc1ccccc1C(=O)N[C@H](C(=O)N1CCC[C@H]1C(=O)NCCc1ccccc1Cl)c1ccccc1 | nt | nt | nt | nt | -3 | nt
c1ccc(-c2nc(CSc3nnc(-c4cccs4)o3)cs2)cc1 | 2 | 98* | 3 | -19 | -5 | 1
C[C@H](O)[C@@H]1CN2CCc3ccc(-c4ccc5c(c4)OCO5)cc3[C@@H]2C[C@@H]1N(C)Cc1ccccc1 | nt | nt | nt | nt | -4 | nt
CCCN(CC(=O)Nc1ccccc1OC)C(=O)CN1C(=O)NC2(CCCCC2)C1=O | -1 | -3 | nt | nt | -4 | -1
Cc1ccc(CNC(=O)CS(=O)Cc2nc(-c3ccccc3F)oc2C)cc1 (stereo unspecified) | -4 | 96* | 5 | -1 | -2 | 8
COc1cc(NC(=O)N2CCc3nc(NCc4cccc(Oc5ccccc5)c4)ncc3C2)cc(OC)c1OC | nt | nt | nt | nt | -12 | nt
COc1ccc(-c2nc3c(-c4ccc(F)cc4)cnn3cc2C)cc1F | 7 | 2 | 4 | -7 | -26 | -8
CCC(C)(C)NC(=O)CCn1c(-c2ccccc2)cc(C(C)=O)c1C | -4 | -14 | -3 | 9 | -2 | 5
O=C(NCCc1ccc(Cl)cc1)c1ccc(=O)[nH]c1 | -3 | -3 | -7 | 0 | -3 | -3
COc1cc(CNc2ccc(N3CCN(C(C)=O)CC3)cc2)ccc1OCc1ccccc1 | 4 | 99* | 6 | -6 | 1 | 5
Cc1nc(CSc2nsc(/C=C/N(C)C)c2C#N)cs1 | nt | nt | 1 | 17 | -5 | -7
CCOC(=O)Cc1cc(=O)n2[nH]c(C)c(-c3ccc(OC)cc3)c2n1 | 2 | 91* | -14 | 0 | -3 | 1
COc1cc(NC(=O)CCS(=O)(=O)c2ccc3c(c2)n(C)c(=O)c(=O)n3C)cc(OC)c1 | 5 | -19 | -28 | -5 | -2 | 4
Cc1cc(C)c(S(=O)(=O)Nc2ccc(N(C)C)cc2)c(C)c1-n1cnnn1 | -1 | 99* | 17 | -5 | -7 | -2
COc1ccccc1C(=O)Nc1ccc(N2CCCCC2)cc1 | 8 | 83* | 1 | 20 | nt | 6
COc1ccc2c(c1)c1ncn(CCCN3CCOCC3)c(=O)c1n2C | -1 | -5 | 6 | 6 | -7 | -5
COc1cc(/C=C2/C(=N)N3C(=NC2=O)SN=C3S(C)(=O)=O)ccc1OS(=O)(=O)c1ccc(C)cc1 | 8 | 54 | 7 | 2 | -7 | 0
Cc1ccc(S(=O)(=O)CCC(=O)N(CCCN2CCOCC2)c2nc3ccccc3s2)cc1 | -2 | 98* | nt | -3 | -6 | -2
COc1cccc(NC(=O)CSc2nnc(CN3CCOCC3)n2C)c1 | 12 | -8 | -3 | 2 | 0 | -15
CCN1CCCc2cc(CN(CCN3CCOCC3)C(=S)Nc3ccccc3C)ccc21 | 2 | 99* | 4 | 10 | 3 | 1
COC(=O)C(C)N1C(=O)S/C(=C\c2ccc(-c3ccc(C(=O)O)cc3C)o2)C1=O (stereo unspecified) | 1 | 98* | 3 | -16 | -5 | -4
Cc1ccc(-c2nnc(SCC(=O)NC3CC3)n2N)cc1 | 3 | 7 | 10 | -3 | 3 | 3
SMILES | IDE cell inh | ALR H2O2 inh | M18AAP inhibitor | PolyA inh | CaV13 FRET inh | IDE cell activ
COC(=O)c1ccc(C)c(NC(=O)CSc2nnc3ccccn23)c1 | 5 | -5 | nt | nt | -2 | 4
CCOC(=O)c1c(NC(=S)Nc2ccccc2)sc2c1CCN(CCc1ccccc1)C2 | 7 | -3 | 3 | nt | nt | nt
O=C1CCc2cc(S(=O)(=O)NC(Cc3ccccc3)C(=O)NCCC3=CCCCC3)ccc2N1 (stereo unspecified) | 0 | -56 | -3 | 8 | 66* | 4
CCOCCCn1c(=N)c(S(=O)(=O)c2ccc(C)cc2)cc2c(=O)n3cc(C)ccc3nc21 | 4 | 19 | 4 | -8 | 14 | 5
O=C(Nc1ccc(Cl)c([N+](=O)[O-])c1)c1cnccn1 | 4 | nt | 2 | -13 | -3 | 2
O=C(c1cccc([N+](=O)[O-])c1)N1CCN(S(=O)(=O)/C=C/c2ccccc2)CC1 | 1 | -1 | nt | nt | -2 | 2
Cc1ccc(-c2cc(NC(=O)CCl)n(-c3ccccc3)n2)cc1 | 3 | 12 | 4 | -41 | -2 | -7
CCN(CC)S(=O)(=O)c1ccc2[nH]c(=O)cc(C(=O)NCc3ccccc3)c2c1 | -5 | -1 | 2 | 5 | -4 | 3
CCn1c2ccccc2c2cc(NC(=O)CSc3nccc(=O)[nH]3)ccc21 | -2 | 98* | 12 | 1 | 0 | -1
CCOc1ccc(N=c2oc3cc(O)ccc3cc2C(=O)NCC2CCCO2)cc1 (stereo unspecified) | -2 | -6 | 4 | -8 | 23 | 1
Nc1cccc2c1C(=O)N(c1ccccc1)C2=O | 0 | 12 | nt | 24 | + | -1
O=S(=O)(Nc1ncnc2sc3c(c12)CCC3)c1cc(F)ccc1F | 0 | 94* | 0 | -5 | -5 | 5
Cc1ccc(NC2CCCN(C(=O)C3CCCC3)C2)cc1C (stereo unspecified) | -1 | 99* | 11 | -4 | -5 | 3
CCN(CC)C(=O)c1ncn2c1C(=O)NC[C@H]2C | nt | nt | nt | nt | -7 | nt
COc1ccc2nc(NC(=O)C3COc4ccccc4O3)sc2c1 (stereo unspecified) | 1 | nt | -4 | 1 | -5 | 5
CN1CCN(CCC(=O)N/N=C/c2ccccc2F)CC1 | 7 | -33 | 0 | 0 | -5 | 9
NC(=O)c1ccc(Nc2nnc(-c3ccc(O)cc3)c3ccccc23)cc1 | -7 | 96* | 5 | 12 | 4 | 6
Nc1nc(/C=C/c2cccnc2)nc(-c2ccccc2O)n1 | -5 | 94* | 0 | -37 | -4 | 5
S=c1[nH]ncn1NCc1ccc(Cl)cc1Cl | 1 | 89* | 26 | -9 | 2 | -47
CC(C)(C)OC(=O)N1CCC[C@@H]1C(=O)NCc1ccccc1 | nt | nt | nt | nt | -11 | nt
C/C(=N\NC(=O)COc1cc(C)cc(C)c1)c1ccc(N2CCOCC2)cc1 | 2 | nt | 1 | -9 | 0 | 3
CCN(CC)c1ccc(NC(=O)c2cncc(Br)c2)cc1 | 2 | 99* | -1 | -18 | nt | 1
CCCOc1cccc(C2C(C(=O)c3ccc(C)o3)=C(O)C(=O)N2c2nc(C)c(C(C)=O)s2)c1 (stereo unspecified) | 1 | 97* | 17 | -7 | -8 | -1
CCOC(=O)CNC(=O)CSc1nc(Cc2cccs2)nc2ccccc12 | 4 | 79* | 3 | 5 | -9 | -7
O=C(Cn1ccnc1)c1ccc(O)c(O)c1 | -3 | 90* | nt | nt | -6 | 2
Cc1ccc(NC(=O)CN2CCN(C(=O)c3ccco3)CC2)cc1 | -3 | nt | -2 | 5 | -5 | 0
